Measured values from publication PMC7862700, “An all-to-all approach to the identification of sequence-specific readers for epigenetic DNA modifications on cytosine”.

Columns and labels:
Assay in all cases: DAPPL (digital affinity profiling via proximity ligation, sequencing); 10 mM Tris-HCl pH 7.5, 50 mM NaCl, 1 mM DTT, 4% glycerol, room temperature, 30 min; GST-TFs on glutathione beads, 16-mer random dsDNA library, 0.1% formaldehyde crosslink after washing; high values mean tight binding
FEV = target: T1, FEV (Homo sapiens, UniProt Q99581 1-238); settings: protein: recombinant; tags: N-terminal GST; dsDNA, one strand shown
T1 sequence: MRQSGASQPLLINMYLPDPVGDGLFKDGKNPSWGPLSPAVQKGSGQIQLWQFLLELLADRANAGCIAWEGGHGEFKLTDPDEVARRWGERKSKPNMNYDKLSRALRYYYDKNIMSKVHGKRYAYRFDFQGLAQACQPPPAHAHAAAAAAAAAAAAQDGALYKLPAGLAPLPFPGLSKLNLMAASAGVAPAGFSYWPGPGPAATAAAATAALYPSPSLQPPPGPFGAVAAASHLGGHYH
Procedure, shortened: (§1)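 Human transcription factors were made in yeast as GST fusions, captured on glutathione beads and barcoded with DNA. With a tag-only sample included, the pool was incubated with 200 nmole of a random double-stranded 16-mer DNA library in Tris/NaCl/DTT/glycerol buffer at room temperature for 30 min, then crosslinked with 0.1% formaldehyde after washing, ligated by proximity, amplified and sequenced. For binding signal, each hexamer's read frequency for a factor is divided by its frequency for the tag-only sample.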

ETV5 = ETV5 (Homo sapiens, UniProt P41161 1-510); settings: protein: recombinant; tags: N-terminal GST; dsDNA, one strand shown
Chain of ETV5 (P41161 whole entry): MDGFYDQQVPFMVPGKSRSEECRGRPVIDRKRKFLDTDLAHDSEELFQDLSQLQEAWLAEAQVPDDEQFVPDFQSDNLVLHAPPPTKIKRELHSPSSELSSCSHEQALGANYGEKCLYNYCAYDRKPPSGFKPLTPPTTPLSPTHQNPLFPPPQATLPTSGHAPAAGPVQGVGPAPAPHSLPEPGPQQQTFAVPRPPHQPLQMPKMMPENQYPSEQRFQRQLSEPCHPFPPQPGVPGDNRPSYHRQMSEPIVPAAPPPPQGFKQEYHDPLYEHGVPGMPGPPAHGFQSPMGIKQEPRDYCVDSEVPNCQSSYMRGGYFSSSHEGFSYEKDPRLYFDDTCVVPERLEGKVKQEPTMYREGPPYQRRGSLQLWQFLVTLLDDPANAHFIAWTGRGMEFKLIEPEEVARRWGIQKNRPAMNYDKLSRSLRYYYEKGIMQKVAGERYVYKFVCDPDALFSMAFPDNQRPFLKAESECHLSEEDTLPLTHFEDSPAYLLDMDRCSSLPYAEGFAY
Procedure, shortened: as §1

HSF1 = HSF1 (Homo sapiens, UniProt Q00613 1-529); settings: protein: recombinant; tags: N-terminal GST; chain copies: 3; dsDNA, one strand shown
Chain of HSF1 (Q00613 whole entry): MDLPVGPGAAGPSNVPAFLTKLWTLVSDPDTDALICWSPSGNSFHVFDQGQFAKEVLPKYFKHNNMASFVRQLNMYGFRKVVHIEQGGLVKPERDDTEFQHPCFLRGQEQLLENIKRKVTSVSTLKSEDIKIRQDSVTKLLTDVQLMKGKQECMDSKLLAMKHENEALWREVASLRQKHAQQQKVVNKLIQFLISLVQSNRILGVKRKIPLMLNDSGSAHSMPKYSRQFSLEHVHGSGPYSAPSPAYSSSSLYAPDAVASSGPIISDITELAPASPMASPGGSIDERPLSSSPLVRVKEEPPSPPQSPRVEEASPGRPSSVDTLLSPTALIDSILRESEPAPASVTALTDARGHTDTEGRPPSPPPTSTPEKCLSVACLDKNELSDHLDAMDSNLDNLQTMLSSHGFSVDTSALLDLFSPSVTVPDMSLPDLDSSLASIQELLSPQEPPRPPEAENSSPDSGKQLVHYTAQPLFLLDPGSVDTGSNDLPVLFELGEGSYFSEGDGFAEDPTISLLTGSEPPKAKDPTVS
Procedure, shortened: as §1

SPIC = target: T2, SPIC (Homo sapiens, UniProt Q8N5J4 1-248); settings: protein: recombinant; tags: N-terminal GST; dsDNA, one strand shown
T2 sequence: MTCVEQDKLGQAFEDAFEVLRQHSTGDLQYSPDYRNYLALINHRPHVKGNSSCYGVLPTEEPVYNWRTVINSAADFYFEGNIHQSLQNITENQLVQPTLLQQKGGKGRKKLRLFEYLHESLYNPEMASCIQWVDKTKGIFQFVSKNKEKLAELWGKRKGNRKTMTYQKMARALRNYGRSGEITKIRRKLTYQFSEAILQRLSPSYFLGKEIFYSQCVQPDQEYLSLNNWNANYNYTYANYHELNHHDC
Procedure, shortened: as §1

ELF4 = ELF4 (Homo sapiens, UniProt Q99607 1-663); settings: protein: recombinant; tags: N-terminal GST; dsDNA, one strand shown
Chain of ELF4 (Q99607 whole entry): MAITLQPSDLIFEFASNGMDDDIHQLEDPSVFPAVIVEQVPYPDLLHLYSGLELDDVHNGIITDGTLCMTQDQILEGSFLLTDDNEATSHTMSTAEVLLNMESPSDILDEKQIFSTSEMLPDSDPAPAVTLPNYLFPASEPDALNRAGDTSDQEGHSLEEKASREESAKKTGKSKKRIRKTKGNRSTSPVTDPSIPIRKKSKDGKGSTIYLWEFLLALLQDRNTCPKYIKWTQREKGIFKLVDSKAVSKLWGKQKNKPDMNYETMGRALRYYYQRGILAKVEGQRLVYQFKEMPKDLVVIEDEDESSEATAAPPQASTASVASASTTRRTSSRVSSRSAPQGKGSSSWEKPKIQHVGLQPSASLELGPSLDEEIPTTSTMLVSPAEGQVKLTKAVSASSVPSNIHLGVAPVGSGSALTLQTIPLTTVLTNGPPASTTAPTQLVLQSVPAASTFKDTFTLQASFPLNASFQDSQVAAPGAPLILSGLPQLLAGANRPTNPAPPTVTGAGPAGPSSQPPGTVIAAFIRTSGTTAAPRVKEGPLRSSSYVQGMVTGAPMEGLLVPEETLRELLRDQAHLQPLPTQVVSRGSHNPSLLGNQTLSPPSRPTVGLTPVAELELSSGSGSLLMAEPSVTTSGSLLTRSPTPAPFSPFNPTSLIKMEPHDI
Procedure, shortened: as §1

ELK4 = target: T3, ELK4 (Homo sapiens, UniProt P28324-2 1-405); settings: protein: recombinant; tags: N-terminal GST; dsDNA, one strand shown
T3 sequence: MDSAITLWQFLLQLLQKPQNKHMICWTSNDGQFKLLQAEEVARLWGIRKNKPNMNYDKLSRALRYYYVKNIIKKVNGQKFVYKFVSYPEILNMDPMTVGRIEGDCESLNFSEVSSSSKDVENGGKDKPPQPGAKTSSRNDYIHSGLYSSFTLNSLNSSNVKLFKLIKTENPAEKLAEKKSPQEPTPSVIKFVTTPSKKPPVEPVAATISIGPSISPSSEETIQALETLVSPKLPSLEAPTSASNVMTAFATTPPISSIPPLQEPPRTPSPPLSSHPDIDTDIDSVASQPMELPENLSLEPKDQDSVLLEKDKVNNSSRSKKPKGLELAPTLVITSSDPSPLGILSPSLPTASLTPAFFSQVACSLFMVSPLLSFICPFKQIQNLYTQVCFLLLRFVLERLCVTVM
Procedure, shortened: as §1

ETV2 = target: T4, ETV2 (Homo sapiens, UniProt O00321 1-342); settings: protein: recombinant; tags: N-terminal GST; dsDNA, one strand shown
T4 sequence: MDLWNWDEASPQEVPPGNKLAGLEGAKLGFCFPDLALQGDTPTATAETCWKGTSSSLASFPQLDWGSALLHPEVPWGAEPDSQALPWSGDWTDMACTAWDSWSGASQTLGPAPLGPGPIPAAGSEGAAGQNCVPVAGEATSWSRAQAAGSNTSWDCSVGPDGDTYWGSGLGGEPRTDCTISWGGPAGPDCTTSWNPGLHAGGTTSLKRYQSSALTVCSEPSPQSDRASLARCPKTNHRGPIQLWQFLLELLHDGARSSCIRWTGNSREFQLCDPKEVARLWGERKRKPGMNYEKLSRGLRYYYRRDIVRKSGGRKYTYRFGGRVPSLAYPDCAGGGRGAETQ
Procedure, shortened: as §1

ELF3 = target: T5, ELF3 (Homo sapiens, UniProt P78545 1-371); settings: protein: recombinant; tags: N-terminal GST; dsDNA, one strand shown
T5 sequence: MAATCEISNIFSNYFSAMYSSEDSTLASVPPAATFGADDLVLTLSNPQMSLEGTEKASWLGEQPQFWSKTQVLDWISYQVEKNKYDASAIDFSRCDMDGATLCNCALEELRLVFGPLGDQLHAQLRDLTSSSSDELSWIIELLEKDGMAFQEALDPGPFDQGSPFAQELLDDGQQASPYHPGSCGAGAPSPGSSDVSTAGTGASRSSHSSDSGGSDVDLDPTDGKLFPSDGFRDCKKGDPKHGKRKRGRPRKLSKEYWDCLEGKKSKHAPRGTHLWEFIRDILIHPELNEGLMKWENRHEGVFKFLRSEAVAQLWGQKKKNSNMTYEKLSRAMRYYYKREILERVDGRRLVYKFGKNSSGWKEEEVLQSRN
Procedure, shortened: as §1

CRX = CRX (Homo sapiens, UniProt O43186 1-299); settings: protein: recombinant; tags: N-terminal GST; dsDNA, one strand shown
Chain of CRX (O43186 whole entry): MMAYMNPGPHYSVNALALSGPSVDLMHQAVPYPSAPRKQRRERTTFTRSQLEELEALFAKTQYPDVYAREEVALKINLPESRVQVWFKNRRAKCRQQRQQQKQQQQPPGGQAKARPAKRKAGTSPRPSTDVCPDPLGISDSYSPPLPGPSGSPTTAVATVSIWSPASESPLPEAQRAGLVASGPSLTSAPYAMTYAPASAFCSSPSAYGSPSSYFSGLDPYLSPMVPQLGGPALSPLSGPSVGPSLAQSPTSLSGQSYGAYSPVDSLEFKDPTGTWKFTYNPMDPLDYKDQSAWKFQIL
Procedure, shortened: as §1

ETV1 = ETV1 (Homo sapiens, UniProt P50549 1-477); settings: protein: recombinant; tags: N-terminal GST; dsDNA, one strand shown
Chain of ETV1 (P50549 whole entry): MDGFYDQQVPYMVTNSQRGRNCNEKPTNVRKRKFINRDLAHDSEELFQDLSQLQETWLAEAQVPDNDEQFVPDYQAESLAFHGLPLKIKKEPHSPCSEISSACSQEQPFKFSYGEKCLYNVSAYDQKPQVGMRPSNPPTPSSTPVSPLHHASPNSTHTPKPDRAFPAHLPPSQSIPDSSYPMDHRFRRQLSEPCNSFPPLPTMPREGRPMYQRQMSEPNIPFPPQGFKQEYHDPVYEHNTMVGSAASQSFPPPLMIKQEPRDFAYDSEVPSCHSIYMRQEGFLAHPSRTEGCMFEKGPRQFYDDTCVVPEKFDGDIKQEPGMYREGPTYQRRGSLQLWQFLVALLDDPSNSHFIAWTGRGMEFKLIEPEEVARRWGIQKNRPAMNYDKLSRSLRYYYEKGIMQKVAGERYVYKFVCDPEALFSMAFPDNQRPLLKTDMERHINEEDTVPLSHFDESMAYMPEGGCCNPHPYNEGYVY
Procedure, shortened: as §1

ERF = target: T6, ERF (Homo sapiens, UniProt P50548 1-548); settings: protein: recombinant; tags: N-terminal GST; dsDNA, one strand shown
T6 sequence: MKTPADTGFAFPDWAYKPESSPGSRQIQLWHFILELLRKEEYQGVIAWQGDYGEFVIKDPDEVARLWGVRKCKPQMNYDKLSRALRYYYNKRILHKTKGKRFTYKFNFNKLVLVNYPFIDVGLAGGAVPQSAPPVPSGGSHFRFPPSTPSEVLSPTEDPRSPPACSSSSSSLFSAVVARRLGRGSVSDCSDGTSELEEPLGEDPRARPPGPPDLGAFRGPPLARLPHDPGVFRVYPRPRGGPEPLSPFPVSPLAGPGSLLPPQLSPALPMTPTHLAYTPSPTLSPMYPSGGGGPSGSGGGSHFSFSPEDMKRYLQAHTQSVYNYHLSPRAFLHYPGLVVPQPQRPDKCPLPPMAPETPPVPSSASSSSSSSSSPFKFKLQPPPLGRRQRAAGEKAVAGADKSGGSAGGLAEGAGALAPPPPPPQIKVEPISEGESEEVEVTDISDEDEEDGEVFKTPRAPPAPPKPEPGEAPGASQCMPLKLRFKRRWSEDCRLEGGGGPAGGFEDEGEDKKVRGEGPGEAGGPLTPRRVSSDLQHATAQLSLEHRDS
Procedure, shortened: as §1

ETV3L = target: T7, ETV3L (Homo sapiens, UniProt Q6ZN32 1-361); settings: protein: recombinant; tags: N-terminal GST; dsDNA, one strand shown
T7 sequence: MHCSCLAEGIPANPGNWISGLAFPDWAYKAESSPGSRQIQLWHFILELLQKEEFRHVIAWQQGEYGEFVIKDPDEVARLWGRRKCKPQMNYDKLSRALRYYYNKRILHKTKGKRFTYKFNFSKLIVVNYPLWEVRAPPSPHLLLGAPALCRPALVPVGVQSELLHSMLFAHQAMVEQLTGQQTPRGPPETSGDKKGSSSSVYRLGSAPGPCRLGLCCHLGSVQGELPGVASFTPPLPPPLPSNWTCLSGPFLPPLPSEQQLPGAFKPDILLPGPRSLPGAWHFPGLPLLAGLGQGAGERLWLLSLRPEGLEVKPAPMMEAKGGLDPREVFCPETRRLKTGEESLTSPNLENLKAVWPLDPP
Procedure, shortened: as §1

ETS2 = target: T8, ETS2 (Homo sapiens, UniProt P15036 1-469); settings: protein: recombinant; tags: N-terminal GST; dsDNA, one strand shown
T8 sequence: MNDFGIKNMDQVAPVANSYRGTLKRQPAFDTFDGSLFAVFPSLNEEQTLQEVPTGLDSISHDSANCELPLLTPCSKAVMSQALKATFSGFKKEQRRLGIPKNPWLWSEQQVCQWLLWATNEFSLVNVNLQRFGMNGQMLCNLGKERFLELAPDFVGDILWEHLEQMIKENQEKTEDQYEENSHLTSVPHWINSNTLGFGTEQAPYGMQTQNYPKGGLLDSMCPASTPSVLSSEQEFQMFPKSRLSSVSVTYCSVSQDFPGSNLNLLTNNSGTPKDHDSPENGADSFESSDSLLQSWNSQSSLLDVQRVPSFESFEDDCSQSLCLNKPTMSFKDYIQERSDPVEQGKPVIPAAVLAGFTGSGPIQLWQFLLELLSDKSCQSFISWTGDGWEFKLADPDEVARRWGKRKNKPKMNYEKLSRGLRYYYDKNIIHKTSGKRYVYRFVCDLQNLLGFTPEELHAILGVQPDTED
Procedure, shortened: as §1

SPDEF = target: T9, SPDEF (Homo sapiens, UniProt O95238 1-335); settings: protein: recombinant; tags: N-terminal GST; dsDNA, one strand shown
T9 sequence: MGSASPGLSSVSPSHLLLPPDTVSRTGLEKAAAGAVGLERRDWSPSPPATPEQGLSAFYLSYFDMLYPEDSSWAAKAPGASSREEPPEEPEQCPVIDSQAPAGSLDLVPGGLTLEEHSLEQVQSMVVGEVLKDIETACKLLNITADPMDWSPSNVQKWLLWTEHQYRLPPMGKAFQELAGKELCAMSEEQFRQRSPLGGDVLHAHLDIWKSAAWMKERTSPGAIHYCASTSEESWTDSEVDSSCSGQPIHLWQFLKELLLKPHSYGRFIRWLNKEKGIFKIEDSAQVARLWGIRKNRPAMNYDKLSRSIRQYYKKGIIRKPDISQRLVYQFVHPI
Procedure, shortened: as §1

ETV7 = target: T10, ETV7 (Homo sapiens, UniProt Q9Y603 1-341); settings: protein: recombinant; tags: N-terminal GST; dsDNA, one strand shown
T10 sequence: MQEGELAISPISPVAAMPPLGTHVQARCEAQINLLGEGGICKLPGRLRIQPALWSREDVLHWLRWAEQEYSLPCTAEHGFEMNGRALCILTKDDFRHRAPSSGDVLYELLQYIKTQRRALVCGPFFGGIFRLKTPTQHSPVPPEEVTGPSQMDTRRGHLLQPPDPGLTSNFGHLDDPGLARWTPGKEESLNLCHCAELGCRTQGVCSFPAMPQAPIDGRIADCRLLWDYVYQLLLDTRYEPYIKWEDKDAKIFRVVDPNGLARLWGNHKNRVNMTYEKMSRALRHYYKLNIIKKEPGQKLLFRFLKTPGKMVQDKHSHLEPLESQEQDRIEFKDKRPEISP
Procedure, shortened: as §1

ELF5 = target: T11, ELF5 (Homo sapiens, UniProt Q9UKW6-2 1-255); settings: protein: recombinant; tags: N-terminal GST; dsDNA, one strand shown
T11 sequence: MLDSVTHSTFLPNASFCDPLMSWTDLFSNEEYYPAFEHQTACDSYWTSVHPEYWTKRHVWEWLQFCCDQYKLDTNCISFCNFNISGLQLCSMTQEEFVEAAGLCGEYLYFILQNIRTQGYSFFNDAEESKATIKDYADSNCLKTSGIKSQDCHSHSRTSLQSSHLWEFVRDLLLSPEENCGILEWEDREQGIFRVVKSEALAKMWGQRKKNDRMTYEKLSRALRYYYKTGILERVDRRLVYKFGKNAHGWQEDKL
Procedure, shortened: as §1

ETV3 = target: T12, ETV3 (Homo sapiens, UniProt P41162-2 1-143); settings: protein: recombinant; tags: N-terminal GST; dsDNA, one strand shown
T12 sequence: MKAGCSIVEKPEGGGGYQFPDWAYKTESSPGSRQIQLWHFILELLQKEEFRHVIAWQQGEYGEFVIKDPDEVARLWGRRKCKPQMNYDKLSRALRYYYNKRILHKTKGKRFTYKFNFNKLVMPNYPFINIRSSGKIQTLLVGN
Procedure, shortened: as §1

ETV6 = ETV6 (Homo sapiens, UniProt P41212 1-452); settings: protein: recombinant; tags: N-terminal GST; dsDNA, one strand shown
Chain of ETV6 (P41212 whole entry): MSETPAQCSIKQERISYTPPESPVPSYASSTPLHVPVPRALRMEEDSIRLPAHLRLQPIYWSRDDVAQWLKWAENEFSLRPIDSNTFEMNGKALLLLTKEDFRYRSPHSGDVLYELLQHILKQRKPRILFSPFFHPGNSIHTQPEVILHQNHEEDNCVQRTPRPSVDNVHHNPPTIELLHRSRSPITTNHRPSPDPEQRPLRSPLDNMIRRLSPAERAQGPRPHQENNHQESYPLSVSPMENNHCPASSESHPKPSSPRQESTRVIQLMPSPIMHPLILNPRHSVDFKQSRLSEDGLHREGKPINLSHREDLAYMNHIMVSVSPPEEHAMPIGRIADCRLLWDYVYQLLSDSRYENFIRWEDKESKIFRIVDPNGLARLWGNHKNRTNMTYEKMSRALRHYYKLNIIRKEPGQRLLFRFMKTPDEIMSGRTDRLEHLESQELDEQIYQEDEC
Procedure, shortened: as §1

**Q.** How did the binding signal (FEV) turn out when ATACCC was run?
**A.** 1.17 fold enrichment (6-mer frequency, TF over GST control)

**Q.** And the binding signal (ETV5)?
**A.** 1.16 fold enrichment (6-mer frequency, TF over GST control)

**Q.** And the binding signal (HSF1)?
**A.** 1 fold enrichment (6-mer frequency, TF over GST control)

**Q.** What about the binding signal (SPIC) of the same sequence?
**A.** 1.2 fold enrichment (6-mer frequency, TF over GST control)

**Q.** And the binding signal (ELF4)?
**A.** 1.13 fold enrichment (6-mer frequency, TF over GST control)

**Q.** And the binding signal (ELK4)?
**A.** 1.16 fold enrichment (6-mer frequency, TF over GST control)

**Q.** What about the binding signal (ETV2) of the same sequence?
**A.** 1.24 fold enrichment (6-mer frequency, TF over GST control)

**Q.** What about the binding signal (ELF3) of the same sequence?
**A.** 1.16 fold enrichment (6-mer frequency, TF over GST control)

**Q.** What about the binding signal (CRX) of the same sequence?
**A.** 1.2 fold enrichment (6-mer frequency, TF over GST control)

**Q.** What about the binding signal (ETV1) of the same sequence?
**A.** 1.23 fold enrichment (6-mer frequency, TF over GST control)

**Q.** And the binding signal (ERF)?
**A.** 1.14 fold enrichment (6-mer frequency, TF over GST control)

**Q.** What about the binding signal (ETV3L) of the same sequence?
**A.** 1.18 fold enrichment (6-mer frequency, TF over GST control)

**Q.** And the binding signal (ETS2)?
**A.** 1.24 fold enrichment (6-mer frequency, TF over GST control)

**Q.** And the binding signal (SPDEF)?
**A.** 1.27 fold enrichment (6-mer frequency, TF over GST control)

**Q.** And the binding signal (ETV7)?
**A.** 1.18 fold enrichment (6-mer frequency, TF over GST control)

**Q.** What about the binding signal (ELF5) of the same sequence?
**A.** 1.18 fold enrichment (6-mer frequency, TF over GST control)

**Q.** What about the binding signal (ETV3) of the same sequence?
**A.** 1.18 fold enrichment (6-mer frequency, TF over GST control)

**Q.** And the binding signal (ETV6)?
**A.** 1.09 fold enrichment (6-mer frequency, TF over GST control)
